Test results as given in PMC7862700, “An all-to-all approach to the identification of sequence-specific readers for epigenetic DNA modifications on cytosine”.

Columns and labels:
Test in all cases: DAPPL (digital affinity profiling via proximity ligation, sequencing); 10 mM Tris-HCl pH 7.5, 50 mM NaCl, 1 mM DTT, 4% glycerol, room temperature, 30 min; GST-TFs on glutathione beads, 16-mer random dsDNA library, 0.1% formaldehyde crosslink after washing; high values mean tight binding
[1] = target: T1, FLI1 (Homo sapiens, UniProt Q01543 1-452); settings: protein: recombinant; tags: N-terminal GST; dsDNA, one strand shown
T1 sequence: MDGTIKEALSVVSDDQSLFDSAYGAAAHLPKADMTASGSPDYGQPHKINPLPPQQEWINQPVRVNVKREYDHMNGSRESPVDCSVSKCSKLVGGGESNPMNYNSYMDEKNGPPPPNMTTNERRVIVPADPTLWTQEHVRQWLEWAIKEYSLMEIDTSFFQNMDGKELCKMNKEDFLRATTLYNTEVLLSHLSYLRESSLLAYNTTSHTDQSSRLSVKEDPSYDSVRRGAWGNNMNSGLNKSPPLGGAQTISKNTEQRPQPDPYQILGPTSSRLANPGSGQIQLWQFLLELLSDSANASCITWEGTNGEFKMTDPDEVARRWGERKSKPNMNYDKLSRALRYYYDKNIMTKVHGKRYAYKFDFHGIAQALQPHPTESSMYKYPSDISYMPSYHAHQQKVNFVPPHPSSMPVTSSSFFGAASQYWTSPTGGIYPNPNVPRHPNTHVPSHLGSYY
Method in brief: (§1)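 Pools of DNA-barcoded human transcription factors, expressed in yeast as GST fusions on glutathione beads and combined with a tag-only sample, were incubated with 200 nmole of a 16-mer random double-stranded DNA library. Incubation took 30 min at room temperature in Tris/NaCl/DTT/glycerol buffer and was followed by washing, 0.1% formaldehyde crosslinking, proximity ligation (BsaI/T4 ligase, 1 h, 37 °C), PCR amplification and sequencing on an Illumina NextSeq500. Binding signal is the ratio of a hexamer's read frequency for a factor to its frequency for the tag-only sample.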

[2] = target: T2, ELK1 (Homo sapiens, UniProt P19419 1-428); settings: protein: recombinant; tags: N-terminal GST; dsDNA, one strand shown
T2 sequence: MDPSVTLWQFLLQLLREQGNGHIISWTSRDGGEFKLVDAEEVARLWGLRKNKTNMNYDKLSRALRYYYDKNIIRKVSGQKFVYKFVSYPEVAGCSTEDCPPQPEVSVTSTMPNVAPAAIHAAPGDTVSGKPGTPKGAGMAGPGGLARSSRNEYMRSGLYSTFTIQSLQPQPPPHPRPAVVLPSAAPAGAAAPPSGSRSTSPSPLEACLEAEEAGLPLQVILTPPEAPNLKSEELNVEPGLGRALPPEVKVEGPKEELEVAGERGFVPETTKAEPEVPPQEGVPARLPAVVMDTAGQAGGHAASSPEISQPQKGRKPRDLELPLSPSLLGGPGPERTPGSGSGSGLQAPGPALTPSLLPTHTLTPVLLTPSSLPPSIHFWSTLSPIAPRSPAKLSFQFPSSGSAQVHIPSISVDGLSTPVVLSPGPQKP
Method in brief: as §1

[3] = target: T3, GABPA (Homo sapiens, UniProt Q06546 1-454); settings: protein: recombinant; tags: N-terminal GST; dsDNA, one strand shown
T3 sequence: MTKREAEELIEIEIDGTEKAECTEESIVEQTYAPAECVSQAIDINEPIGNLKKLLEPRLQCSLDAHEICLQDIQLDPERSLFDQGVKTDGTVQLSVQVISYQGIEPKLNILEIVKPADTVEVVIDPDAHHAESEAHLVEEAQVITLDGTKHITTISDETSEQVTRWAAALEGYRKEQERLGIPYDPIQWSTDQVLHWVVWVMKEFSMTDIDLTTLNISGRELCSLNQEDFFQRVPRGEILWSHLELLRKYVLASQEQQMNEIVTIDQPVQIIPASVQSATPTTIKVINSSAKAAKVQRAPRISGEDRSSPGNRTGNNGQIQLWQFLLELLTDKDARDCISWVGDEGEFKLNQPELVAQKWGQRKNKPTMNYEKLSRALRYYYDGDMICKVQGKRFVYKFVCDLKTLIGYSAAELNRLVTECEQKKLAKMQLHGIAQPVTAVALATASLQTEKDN
Method in brief: as §1

[4] = target: T4, ERG (Homo sapiens, UniProt P11308 1-479); settings: protein: recombinant; tags: N-terminal GST; dsDNA, one strand shown
T4 sequence: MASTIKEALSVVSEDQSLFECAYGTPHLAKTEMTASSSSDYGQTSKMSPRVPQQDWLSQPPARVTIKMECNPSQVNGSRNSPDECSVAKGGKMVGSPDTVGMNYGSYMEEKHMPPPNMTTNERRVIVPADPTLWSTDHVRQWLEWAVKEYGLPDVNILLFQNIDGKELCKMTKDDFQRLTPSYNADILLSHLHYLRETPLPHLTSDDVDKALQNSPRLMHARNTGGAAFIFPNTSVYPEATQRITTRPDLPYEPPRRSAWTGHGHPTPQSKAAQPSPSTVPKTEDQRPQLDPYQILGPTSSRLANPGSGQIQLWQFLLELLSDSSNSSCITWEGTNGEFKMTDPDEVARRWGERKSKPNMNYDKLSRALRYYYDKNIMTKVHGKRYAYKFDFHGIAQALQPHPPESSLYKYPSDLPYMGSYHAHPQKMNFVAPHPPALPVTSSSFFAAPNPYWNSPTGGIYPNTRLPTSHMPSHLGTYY
Method in brief: as §1

[5] = target: ELF1 (Homo sapiens, UniProt P32519 1-619); settings: protein: recombinant; tags: N-terminal GST; dsDNA, one strand shown
Method in brief: as §1

[6] = target: T5, EHF (Homo sapiens, UniProt Q9NZC4 1-300); settings: protein: recombinant; tags: N-terminal GST; dsDNA, one strand shown
T5 sequence: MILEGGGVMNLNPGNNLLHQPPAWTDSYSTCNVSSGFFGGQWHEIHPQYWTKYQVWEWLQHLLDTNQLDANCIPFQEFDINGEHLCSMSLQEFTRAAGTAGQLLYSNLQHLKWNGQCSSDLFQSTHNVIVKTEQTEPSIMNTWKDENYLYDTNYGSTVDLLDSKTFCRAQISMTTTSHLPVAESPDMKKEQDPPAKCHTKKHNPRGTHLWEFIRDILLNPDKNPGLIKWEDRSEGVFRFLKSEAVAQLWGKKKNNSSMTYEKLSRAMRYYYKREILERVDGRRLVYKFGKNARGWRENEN
Method in brief: as §1

[7] = target: SPI1 (Homo sapiens, UniProt P17947 1-270); settings: protein: recombinant; tags: N-terminal GST; dsDNA, one strand shown
Method in brief: as §1

[8] = target: SPIB (Homo sapiens, UniProt Q01892 1-262); settings: protein: recombinant; tags: N-terminal GST; dsDNA, one strand shown
Method in brief: as §1

[9] = target: T6, ELK3 (Homo sapiens, UniProt P41970 1-407); settings: protein: recombinant; tags: N-terminal GST; dsDNA, one strand shown
T6 sequence: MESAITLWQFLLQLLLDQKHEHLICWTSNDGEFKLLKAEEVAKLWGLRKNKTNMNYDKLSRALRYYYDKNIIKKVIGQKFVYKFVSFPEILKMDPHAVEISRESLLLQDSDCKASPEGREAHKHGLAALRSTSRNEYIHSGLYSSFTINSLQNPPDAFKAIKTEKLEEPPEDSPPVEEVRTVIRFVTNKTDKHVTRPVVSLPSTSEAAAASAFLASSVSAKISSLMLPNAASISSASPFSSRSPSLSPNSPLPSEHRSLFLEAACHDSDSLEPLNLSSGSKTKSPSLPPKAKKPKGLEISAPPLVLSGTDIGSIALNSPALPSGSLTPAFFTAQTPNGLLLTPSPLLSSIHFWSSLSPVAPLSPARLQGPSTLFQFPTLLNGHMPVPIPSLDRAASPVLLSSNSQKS
Method in brief: as §1

[10] = target: T7, FEV (Homo sapiens, UniProt Q99581 1-238); settings: protein: recombinant; tags: N-terminal GST; dsDNA, one strand shown
T7 sequence: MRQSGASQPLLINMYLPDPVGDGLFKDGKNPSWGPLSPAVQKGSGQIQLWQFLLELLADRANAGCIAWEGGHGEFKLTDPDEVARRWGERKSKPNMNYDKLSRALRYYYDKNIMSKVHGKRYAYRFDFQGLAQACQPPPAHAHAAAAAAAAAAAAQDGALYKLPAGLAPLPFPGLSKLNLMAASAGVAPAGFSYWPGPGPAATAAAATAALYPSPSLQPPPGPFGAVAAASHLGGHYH
Method in brief: as §1

[11] = target: ETV5 (Homo sapiens, UniProt P41161 1-510); settings: protein: recombinant; tags: N-terminal GST; dsDNA, one strand shown
Method in brief: as §1

[12] = target: HSF1 (Homo sapiens, UniProt Q00613 1-529); settings: protein: recombinant; tags: N-terminal GST; chain copies: 3; dsDNA, one strand shown
Method in brief: as §1

[13] = target: T8, SPIC (Homo sapiens, UniProt Q8N5J4 1-248); settings: protein: recombinant; tags: N-terminal GST; dsDNA, one strand shown
T8 sequence: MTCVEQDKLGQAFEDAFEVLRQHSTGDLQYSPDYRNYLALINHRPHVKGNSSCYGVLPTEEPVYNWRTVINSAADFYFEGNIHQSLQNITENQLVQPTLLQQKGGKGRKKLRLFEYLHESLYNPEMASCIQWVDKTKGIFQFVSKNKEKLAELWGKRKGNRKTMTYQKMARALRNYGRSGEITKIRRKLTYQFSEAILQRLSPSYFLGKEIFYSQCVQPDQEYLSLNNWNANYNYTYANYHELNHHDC
Method in brief: as §1

[14] = target: ELF4 (Homo sapiens, UniProt Q99607 1-663); settings: protein: recombinant; tags: N-terminal GST; dsDNA, one strand shown
Method in brief: as §1

[15] = target: T9, ELK4 (Homo sapiens, UniProt P28324-2 1-405); settings: protein: recombinant; tags: N-terminal GST; dsDNA, one strand shown
T9 sequence: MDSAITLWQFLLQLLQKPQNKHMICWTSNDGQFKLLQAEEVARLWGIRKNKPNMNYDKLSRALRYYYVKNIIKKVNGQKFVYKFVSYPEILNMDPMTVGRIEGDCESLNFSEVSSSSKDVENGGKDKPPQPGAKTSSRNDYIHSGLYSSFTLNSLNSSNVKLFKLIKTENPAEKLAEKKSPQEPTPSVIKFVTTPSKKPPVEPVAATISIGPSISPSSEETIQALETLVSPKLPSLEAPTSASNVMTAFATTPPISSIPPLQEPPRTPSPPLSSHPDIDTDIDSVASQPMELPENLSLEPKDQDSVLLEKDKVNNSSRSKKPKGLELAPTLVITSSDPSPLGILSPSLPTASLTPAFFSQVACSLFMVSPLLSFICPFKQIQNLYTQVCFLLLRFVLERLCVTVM
Method in brief: as §1

[16] = target: T10, ETV2 (Homo sapiens, UniProt O00321 1-342); settings: protein: recombinant; tags: N-terminal GST; dsDNA, one strand shown
T10 sequence: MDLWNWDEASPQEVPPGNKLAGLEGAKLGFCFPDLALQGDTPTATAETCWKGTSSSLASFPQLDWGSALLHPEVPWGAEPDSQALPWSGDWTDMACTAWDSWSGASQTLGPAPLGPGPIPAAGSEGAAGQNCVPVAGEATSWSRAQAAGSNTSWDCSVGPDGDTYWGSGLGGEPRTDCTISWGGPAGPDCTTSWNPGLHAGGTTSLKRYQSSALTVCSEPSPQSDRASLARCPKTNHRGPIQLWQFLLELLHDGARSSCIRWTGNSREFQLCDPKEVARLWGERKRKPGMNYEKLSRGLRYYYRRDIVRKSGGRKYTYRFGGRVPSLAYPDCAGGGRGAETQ
Method in brief: as §1

[17] = target: T11, ELF3 (Homo sapiens, UniProt P78545 1-371); settings: protein: recombinant; tags: N-terminal GST; dsDNA, one strand shown
T11 sequence: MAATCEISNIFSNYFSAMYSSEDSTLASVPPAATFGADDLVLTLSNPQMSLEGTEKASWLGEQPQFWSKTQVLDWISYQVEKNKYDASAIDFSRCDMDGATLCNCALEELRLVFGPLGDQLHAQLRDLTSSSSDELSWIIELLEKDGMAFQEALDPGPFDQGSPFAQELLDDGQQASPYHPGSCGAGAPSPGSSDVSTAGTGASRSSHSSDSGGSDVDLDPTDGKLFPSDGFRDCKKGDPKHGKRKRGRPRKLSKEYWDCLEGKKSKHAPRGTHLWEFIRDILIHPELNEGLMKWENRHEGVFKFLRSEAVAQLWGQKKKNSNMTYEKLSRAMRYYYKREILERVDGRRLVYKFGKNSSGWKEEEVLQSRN
Method in brief: as §1

[18] = target: CRX (Homo sapiens, UniProt O43186 1-299); settings: protein: recombinant; tags: N-terminal GST; dsDNA, one strand shown
Method in brief: as §1

[19] = target: ETV1 (Homo sapiens, UniProt P50549 1-477); settings: protein: recombinant; tags: N-terminal GST; dsDNA, one strand shown
Method in brief: as §1

Sequence of ETV1 (P50549 whole entry): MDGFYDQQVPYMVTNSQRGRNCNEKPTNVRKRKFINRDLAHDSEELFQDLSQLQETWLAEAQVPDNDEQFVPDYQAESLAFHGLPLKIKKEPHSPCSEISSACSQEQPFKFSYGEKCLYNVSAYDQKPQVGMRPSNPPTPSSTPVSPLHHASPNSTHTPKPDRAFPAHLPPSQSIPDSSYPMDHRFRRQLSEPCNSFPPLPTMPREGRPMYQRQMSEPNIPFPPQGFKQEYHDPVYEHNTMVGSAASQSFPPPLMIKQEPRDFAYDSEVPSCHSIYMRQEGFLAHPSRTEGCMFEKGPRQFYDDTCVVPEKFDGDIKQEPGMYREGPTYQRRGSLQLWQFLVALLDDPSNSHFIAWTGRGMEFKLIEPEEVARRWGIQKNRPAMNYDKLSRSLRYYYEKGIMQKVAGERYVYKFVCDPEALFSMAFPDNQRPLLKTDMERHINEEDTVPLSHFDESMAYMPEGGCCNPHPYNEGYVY
Sequence of SPIB (Q01892 whole entry): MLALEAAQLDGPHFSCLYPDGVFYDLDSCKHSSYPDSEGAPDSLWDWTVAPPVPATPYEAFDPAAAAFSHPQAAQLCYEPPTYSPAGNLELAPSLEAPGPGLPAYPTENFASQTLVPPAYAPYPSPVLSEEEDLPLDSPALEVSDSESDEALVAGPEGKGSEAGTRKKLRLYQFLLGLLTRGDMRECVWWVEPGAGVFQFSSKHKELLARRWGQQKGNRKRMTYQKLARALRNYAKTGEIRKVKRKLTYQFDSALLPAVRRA
Sequence of HSF1 (Q00613 whole entry): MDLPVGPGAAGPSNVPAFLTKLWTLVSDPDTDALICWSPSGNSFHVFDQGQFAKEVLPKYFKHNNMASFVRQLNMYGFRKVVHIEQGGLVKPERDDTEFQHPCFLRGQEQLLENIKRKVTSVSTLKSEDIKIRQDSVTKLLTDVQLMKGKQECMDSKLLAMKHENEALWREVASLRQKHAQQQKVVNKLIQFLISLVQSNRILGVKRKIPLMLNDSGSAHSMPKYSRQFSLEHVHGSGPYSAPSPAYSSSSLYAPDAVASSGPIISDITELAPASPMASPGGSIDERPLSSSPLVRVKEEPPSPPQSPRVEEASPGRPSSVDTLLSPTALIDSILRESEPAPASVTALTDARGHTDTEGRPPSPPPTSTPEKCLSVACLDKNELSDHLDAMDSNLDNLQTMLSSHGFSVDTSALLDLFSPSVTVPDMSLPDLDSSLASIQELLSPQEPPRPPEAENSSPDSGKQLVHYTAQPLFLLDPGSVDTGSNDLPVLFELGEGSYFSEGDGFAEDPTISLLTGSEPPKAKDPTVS
Sequence of ELF4 (Q99607 whole entry): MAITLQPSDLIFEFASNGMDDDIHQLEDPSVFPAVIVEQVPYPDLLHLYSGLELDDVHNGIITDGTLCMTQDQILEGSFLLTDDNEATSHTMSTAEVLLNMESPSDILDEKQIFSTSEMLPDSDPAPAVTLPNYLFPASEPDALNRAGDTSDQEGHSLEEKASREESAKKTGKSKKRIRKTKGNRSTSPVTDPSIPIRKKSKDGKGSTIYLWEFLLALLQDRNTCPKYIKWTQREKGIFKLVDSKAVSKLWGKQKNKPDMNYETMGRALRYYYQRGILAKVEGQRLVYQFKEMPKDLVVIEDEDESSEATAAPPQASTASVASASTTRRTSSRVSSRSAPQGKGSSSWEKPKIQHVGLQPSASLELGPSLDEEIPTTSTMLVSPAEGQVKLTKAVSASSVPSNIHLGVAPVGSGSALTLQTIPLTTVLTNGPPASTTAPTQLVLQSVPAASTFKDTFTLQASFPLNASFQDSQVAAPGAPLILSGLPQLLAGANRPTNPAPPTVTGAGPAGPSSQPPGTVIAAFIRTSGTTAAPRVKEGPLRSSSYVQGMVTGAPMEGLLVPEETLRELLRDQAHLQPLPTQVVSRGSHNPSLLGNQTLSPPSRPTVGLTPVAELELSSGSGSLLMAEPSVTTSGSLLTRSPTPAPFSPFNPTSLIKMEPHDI
Sequence of ETV5 (P41161 whole entry): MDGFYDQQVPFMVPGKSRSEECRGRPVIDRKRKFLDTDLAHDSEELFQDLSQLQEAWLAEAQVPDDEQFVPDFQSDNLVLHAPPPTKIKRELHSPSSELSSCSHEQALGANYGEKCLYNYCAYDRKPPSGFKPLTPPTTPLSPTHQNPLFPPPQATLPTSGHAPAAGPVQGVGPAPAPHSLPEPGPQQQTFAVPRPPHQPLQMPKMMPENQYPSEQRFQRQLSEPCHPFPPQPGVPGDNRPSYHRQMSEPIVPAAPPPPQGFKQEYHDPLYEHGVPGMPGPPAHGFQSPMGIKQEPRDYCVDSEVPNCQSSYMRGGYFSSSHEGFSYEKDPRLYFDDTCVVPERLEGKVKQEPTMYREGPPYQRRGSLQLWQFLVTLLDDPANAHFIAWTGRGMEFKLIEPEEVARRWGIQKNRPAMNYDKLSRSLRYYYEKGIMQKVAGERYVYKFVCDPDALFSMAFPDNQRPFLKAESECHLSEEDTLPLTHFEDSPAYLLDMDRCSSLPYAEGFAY
Sequence of CRX (O43186 whole entry): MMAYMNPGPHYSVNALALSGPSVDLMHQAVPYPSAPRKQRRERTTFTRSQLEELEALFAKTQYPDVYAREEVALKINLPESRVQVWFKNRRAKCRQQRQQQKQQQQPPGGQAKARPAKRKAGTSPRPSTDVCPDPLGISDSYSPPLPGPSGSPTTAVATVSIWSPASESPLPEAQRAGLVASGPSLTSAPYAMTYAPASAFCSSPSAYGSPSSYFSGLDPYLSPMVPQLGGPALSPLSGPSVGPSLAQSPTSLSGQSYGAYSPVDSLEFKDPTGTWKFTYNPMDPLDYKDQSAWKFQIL
Sequence of ELF1 (P32519 whole entry): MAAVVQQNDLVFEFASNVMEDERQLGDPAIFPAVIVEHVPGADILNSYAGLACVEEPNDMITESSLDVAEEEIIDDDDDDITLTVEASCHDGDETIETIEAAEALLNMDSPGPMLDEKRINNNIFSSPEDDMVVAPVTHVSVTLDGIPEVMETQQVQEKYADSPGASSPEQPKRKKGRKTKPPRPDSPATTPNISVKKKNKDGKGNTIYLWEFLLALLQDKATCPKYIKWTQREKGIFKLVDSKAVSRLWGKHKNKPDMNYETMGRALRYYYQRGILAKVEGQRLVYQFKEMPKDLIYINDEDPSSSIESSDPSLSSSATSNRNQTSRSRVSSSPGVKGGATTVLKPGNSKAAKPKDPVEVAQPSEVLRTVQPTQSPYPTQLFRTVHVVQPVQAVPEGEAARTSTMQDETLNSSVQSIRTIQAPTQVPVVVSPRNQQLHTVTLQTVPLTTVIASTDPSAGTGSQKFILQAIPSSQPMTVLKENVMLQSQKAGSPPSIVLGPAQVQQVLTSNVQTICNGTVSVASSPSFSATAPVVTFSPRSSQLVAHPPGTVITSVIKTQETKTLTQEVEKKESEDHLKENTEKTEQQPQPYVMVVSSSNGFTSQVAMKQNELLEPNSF

Question: Which results are given for ATCGAA?
Answer: binding signal [1]: 1.11 fold enrichment (6-mer frequency, TF over GST control); binding signal [2]: 1.12 fold enrichment (6-mer frequency, TF over GST control); binding signal [3]: 1.1 fold enrichment (6-mer frequency, TF over GST control); binding signal [4]: 1.1 fold enrichment (6-mer frequency, TF over GST control); binding signal [5]: 1.14 fold enrichment (6-mer frequency, TF over GST control); binding signal [6]: 1.16 fold enrichment (6-mer frequency, TF over GST control); binding signal [7]: 1.13 fold enrichment (6-mer frequency, TF over GST control); binding signal [8]: 1.18 fold enrichment (6-mer frequency, TF over GST control); binding signal [9]: 1.08 fold enrichment (6-mer frequency, TF over GST control); binding signal [10]: 1.08 fold enrichment (6-mer frequency, TF over GST control); binding signal [11]: 1.16 fold enrichment (6-mer frequency, TF over GST control); binding signal [12]: 1.87 fold enrichment (6-mer frequency, TF over GST control); binding signal [13]: 1.11 fold enrichment (6-mer frequency, TF over GST control); binding signal [14]: 1.14 fold enrichment (6-mer frequency, TF over GST control); binding signal [15]: 1.14 fold enrichment (6-mer frequency, TF over GST control); binding signal [16]: 1.07 fold enrichment (6-mer frequency, TF over GST control); binding signal [17]: 1.07 fold enrichment (6-mer frequency, TF over GST control); binding signal [18]: 1.31 fold enrichment (6-mer frequency, TF over GST control); binding signal [19]: 1.13 fold enrichment (6-mer frequency, TF over GST control)
